Screening data (PubChem)
Pol III holo inh = DNA polymerase III holoenzyme inhibition. 71,000 compounds, 0.25% hits. Potency, µM (titrated, usually from 57.1 µM), inactives show at the top dose activity change, negative = inhibition. reconstituted DNA polymerase III holoenzyme replication, biochemical; further: potency means the concentration at half of the fitted maximal effect; on the % scale 0 is the no-effect control and ±100 the full control effect
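Reconstituted *E. coli* holoenzyme (0.35 nM Pol III, 1 nM beta, 154 nM SSB, 2 nM primase) was preincubated with compound for 15 min at RT. Synthesis on 1.4 nM ssM13Gori ran 35 min, then was stopped with PicoGreen/EDTA and read as dsDNA fluorescence.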
Tau filament bind = binders of human tau filaments | recombinant tau filaments, thioflavin S fluorescence, 15 h; filaments grown with octadecylsulfate alongside compound | Potency, µM (top dose mostly 57.1 µM), inactives show top-dose activity change, negative = inhibition | 71,000 compounds, 2% hits | AID 596;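 further: potency means the concentration at half of the fitted maximal effect; on the % scale 0 is the no-effect control and ±100 the full control effect; actives lower thioflavin S fluorescence by blocking filaments or displacing dye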
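Tau 2 uM in ThS buffer dispensed; compound added; 60 uM ODS added (finals 1 uM tau, 30 uM ODS); 15 h 37 C; fluor ex450/em510.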
15-hLO inh = inhibitors of human 15-lipoxygenase (ALOX15); purified 15hLO-1, xylenol orange hydroperoxide absorbance; 74,000 compounds, 1.4% hits; AID 887; Potency, µM (highest dose often 57.1 µM), for the others: at the top dose activity change, negative = inhibition, hits mostly inhibitors; P16050; further: potency means the concentration at half of the fitted maximal effect; on the % scale 0 is the no-effect control and ±100 the full control effect; nearly all actives have a fitted effect of over 55% in size
Target sequence (P16050 whole entry, looked up): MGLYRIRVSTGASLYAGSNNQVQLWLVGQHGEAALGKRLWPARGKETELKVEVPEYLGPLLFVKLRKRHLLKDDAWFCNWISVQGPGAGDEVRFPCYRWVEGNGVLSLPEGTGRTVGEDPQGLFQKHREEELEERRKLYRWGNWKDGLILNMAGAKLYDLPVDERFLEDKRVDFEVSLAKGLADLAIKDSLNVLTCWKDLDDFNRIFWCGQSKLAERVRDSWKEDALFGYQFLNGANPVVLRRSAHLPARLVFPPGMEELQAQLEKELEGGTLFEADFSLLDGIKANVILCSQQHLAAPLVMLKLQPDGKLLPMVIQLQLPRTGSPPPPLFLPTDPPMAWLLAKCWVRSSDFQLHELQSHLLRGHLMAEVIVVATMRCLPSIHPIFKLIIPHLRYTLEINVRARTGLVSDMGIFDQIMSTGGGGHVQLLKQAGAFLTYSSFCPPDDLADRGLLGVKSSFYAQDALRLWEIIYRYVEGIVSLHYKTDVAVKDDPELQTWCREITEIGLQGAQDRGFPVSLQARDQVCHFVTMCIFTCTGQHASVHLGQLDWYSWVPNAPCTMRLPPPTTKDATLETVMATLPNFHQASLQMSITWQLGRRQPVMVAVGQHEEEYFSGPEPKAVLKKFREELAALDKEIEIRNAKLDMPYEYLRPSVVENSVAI
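Compounds were preincubated 15 min at room temperature with 40 nM purified human enzyme (25 mM Hepes pH 7.5, 0.01% Triton X-100); 50 uM arachidonic acid reacted 6 min. Fe-xylenol orange detection, 30 min, absorbance ratio 573/405 nm.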
BRCT inh green = inhibitors of human BRCA1 BRCT-phosphoprotein interaction (green fluorophore) | P38398 | Potency, µM (highest dose often 76.9 µM), for inactives: at the top dose activity change, negative = inhibition, hits mostly inhibitors | 75,000 compounds, 0.05% hits | BRCA1 BRCT-phosphopeptide binding, green fluorescence polarization | AID 875;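 further: potency means the concentration at half of the fitted maximal effect; plate controls were peptide without protein for full effect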
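Compounds were incubated for 12 min at room temperature with a complex of 100 nM fluorescein-tagged pBACH1 decapeptide and 250 nM His-tagged BRCT protein. Buffer was phosphate pH 7.3 with EDTA, DTT and Tween 20. Disruption of binding lowers the polarization signal.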
YjeE inh = YjeE (TsaE) inhibition, E. coli; P0AF67; purified YjeE enzyme, qHTS inhibition assay; Potency, µM; 71,000 compounds, 0.05% hits
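Fluorescence polarization of a BODIPY Texas Red–ADP probe (2 uM) bound to purified YjeE (10 uM) was read after 15 min room-temperature incubation with compounds. Loss of polarization marks inhibitors; ADP serves as titrated control.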
BRCT inh red = inhibitors of human BRCA1 BRCT-phosphoprotein interaction (red fluorophore); Potency, µM (doses to about 76.9 µM), without a hit: at the highest dose activity change, negative = inhibition, hits mostly inhibitors; 75,000 compounds, 0.03% hits; AID 892; BRCT-phosphopeptide binding, red fluorescence polarization; P38398; further: on the % scale 0 is the no-effect control and ±100 the full control effect
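Rhodamine-labelled pBACH1 10-mer (100 nM) bound to BRCT domain (100 nM) at pH 7.3; compounds incubated 12 min room temperature, polarization read. Free peptide defines full inhibition; unlabelled decapeptide titrated as control.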
* hit, by the source's call; [ ] = another dose, or the depositor's remark. Hits are enriched below; roughly 3.3% of the tested compounds scored in any of these assays. The call rests on the fitted dose curve; in most records, active means well fitted curve in the direction sought with a large enough effect; inconclusive means small, poorly fitted or top-dose-only effect, or another doubt; inactive means no such curve, though single readings can be large; an effect the other way counts as inactive or inconclusive.

Results for COC(=O)C/C=C\[C@@H](C)[C@@H](/C=N\OC[C@@H](C)[C@H](OCc1ccccc1)C(C)C)NS(=O)(=O)c1ccc(C)cc1 ?
15-hLO inh: 11.0%[11.4 µM]; BRCT inh green: -0.1%[15.4 µM]; BRCT inh red: 0.0%[15.4 µM]

What do the screens show for `Fc1ccc([C@H]2CCNC[C@H]2COc2ccc3c(c2)OCO3)cc1`?
Pol III holo inh: -4.4%; Tau filament bind: 31.6µM*; 15-hLO inh: -29.4%[25.6 µM]; BRCT inh green: -2.6%; YjeE inh: inactive; BRCT inh red: -3.6%

What do the screens show for `NCCOc1ccccn1`?
Pol III holo inh: -7.2%[11.4 µM]; Tau filament bind: 9.9%[11.4 µM]; 15-hLO inh: -0.9%[11.4 µM]; BRCT inh green: 1.3%[15.4 µM]; YjeE inh: inactive; BRCT inh red: 0.7%[15.4 µM]

Results for O=C(/N=C1\NC(=O)C(F)(C(F)(F)F)S1)NC1CCCCC1 (stereo unspecified) ?
Pol III holo inh: -5.7%; Tau filament bind: 1.7%; 15-hLO inh: 10µM*; BRCT inh green: 4.7%; YjeE inh: inactive; BRCT inh red: -2.3%

What do the screens show for `O=c1/c(=C/c2ccccn2)sc2nc3ccccc3n12`?
Pol III holo inh: 7.9%[11.4 µM]; Tau filament bind: 0.501µM*; 15-hLO inh: 1.1%[11.4 µM]; BRCT inh green: -3.5%; YjeE inh: inactive; BRCT inh red: -0.4%

Results for O=c1c(-c2cccs2)nc2cncnc2n1Cc1ccc(F)cc1 ?
Pol III holo inh: -7.8%; Tau filament bind: 25.1%; 15-hLO inh: 5.9%; BRCT inh green: 0.1%; YjeE inh: inactive; BRCT inh red: -2.4%

How did Nc1ccc(O)c([N+](=O)[O-])c1 do in these assays?
Pol III holo inh: 1.2%; Tau filament bind: inconclusive; 15-hLO inh: inconclusive; BRCT inh green: -2.2%; YjeE inh: inactive; BRCT inh red: -0.2%

Results for COC(=O)/C=c1/sc2nc3ccccc3n2c1=O ?
Pol III holo inh: 0.5%; Tau filament bind: 5.4%; 15-hLO inh: inconclusive; BRCT inh green: 1.0%; YjeE inh: inactive; BRCT inh red: -1.1%

What do the screens show for `Cc1ccccc1Nc1nc(CSc2nnc(-c3ccoc3C)n2C)cs1`?
Pol III holo inh: -7.3%; Tau filament bind: inconclusive; 15-hLO inh: 12.6µM*; BRCT inh green: 1.5%; YjeE inh: inactive; BRCT inh red: -2.5%

Results for COC(=O)[C@@H]1C[C@H]1[C@@H](NC(C)=O)c1ccccc1 ?
Pol III holo inh: -2.7%; Tau filament bind: -18.4%; BRCT inh green: -2.1%; YjeE inh: inactive; BRCT inh red: 0.4%

What do the screens show for `CCOc1ccc(C2c3c(oc4cc(C)c(C)cc4c3=O)C(=O)N2CCCN(C)C)cc1OC` (stereo unspecified)?
Pol III holo inh: -5.9%; Tau filament bind: 25.1µM*; 15-hLO inh: 0.6%; BRCT inh green: -0.7%; YjeE inh: inactive; BRCT inh red: 1.4%

How did OC[C@@H]1O[C@@H](n2cnc3cncnc32)[C@@H](O)[C@H]1O do in these assays?
Pol III holo inh: -6.1%; Tau filament bind: 11.2%; 15-hLO inh: -4.8%; BRCT inh green: -1.2%; YjeE inh: inactive; BRCT inh red: -2.7%

What do the screens show for `COc1ccc(CNC(=O)C(C#N)c2nc3ccccc3nc2N2CCN(C)CC2)cc1` (stereo unspecified)?
Pol III holo inh: -5.4%; Tau filament bind: 3.16µM*; 15-hLO inh: -14.3%; BRCT inh green: -3.5%; YjeE inh: inactive; BRCT inh red: -3.9%

What do the screens show for `CN(C)C(=O)c1ccc(-c2cc(-n3ccnc3)ncn2)cc1`?
Pol III holo inh: -5.8%; Tau filament bind: -7.9%; 15-hLO inh: 25.1µM*; BRCT inh green: 0.3%; YjeE inh: inactive; BRCT inh red: 0.0%

How did CCOC(=O)c1nnc2cc(-c3ccccc3)nn2c1C do in these assays?
Pol III holo inh: -0.6%; Tau filament bind: 15.8µM*; 15-hLO inh: -0.9%; BRCT inh green: -1.4%; YjeE inh: inactive; BRCT inh red: 2.7%

Results for CCN1c2ccccc2NC2C1C(C(C)=O)C(=O)N2c1ccc(Cl)cc1 (stereo unspecified) ?
Pol III holo inh: 0.2%; Tau filament bind: -29.4%; 15-hLO inh: -24.3%; BRCT inh green: 1.9%; YjeE inh: inactive; BRCT inh red: 1.2%
